In PubChem BioAssay (NCI) one finds growth data, which are given here for 15 compounds.

The panel holds about 83,000 compounds, 20% with a hit somewhere; the sample as a whole holds those more often.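 Values shown are percent growth following 48 h exposure of cells in 96-well plates to a single concentration of compound; below 10 was considered active.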 Values without a mark were called inactive. Activity calls are given as the source filed them.

Common to all, as to assay: NCI-60 one-dose screen, 48 h (100 = growth as untreated, 0 = no growth, -100 = all killed)
Settings in all cases: 10 µM

Assay [1] concerns NCI-H23 lung.
Assay [2] relates to NCI-H226 lung.
Assay [3] deals with HOP-62 NSCLC.
The subject of assay [4] is NCI-H460 lung.
The test system of assay [5] is HOP-92 NSCLC.
Assay [6] has as its system NCI-H522 lung.
For assay [7], the system named is A549/ATCC NSCLC.
Assay [8] concerns 786-0 renal.
In assay [9] the test system is COLO 205 colon.
In assay [10] the test system is DU-145 prostate.
Assay [11] deals with K-562 leukemia.
In assay [12] the test system is MALME-3M melanoma.
Assay [13] concerns MDA-MB-231 breast.
For assay [14], the system named is RXF 393 renal.
Assay [15] has as its system SF-268 CNS.
The subject of assay [16] is SF-295 CNS.
For assay [17], the system named is SF-539 CNS.
Assay [18] has as its system UACC-257 melanoma.
Assay [19] relates to M14 melanoma.

For the compound `Cc1c(Cl)cccc1NC(=O)CCCl`, the growth in assay [1] is 105%; in [2], 95.3%; in assay [3], 86.9%; in assay [4], 102%; in assay [5], 103%; in assay [6], 91%. Also, the growth in [7] is 92.8%; in [8], 103%; in [9], 107%; in assay [10], 106%; in assay [11] it was 88.2%; in assay [12], 108%. Besides, the growth in assay [13] was 121%; in assay [14], 112%; in assay [15], 97.8%; in [16], 106%; in assay [17], 102%; in assay [18], 89.2%. In assay [19], the growth was 97%.
In the case of `CCOC(=O)c1cc(C(=O)c2ccc(OC)c(OC)c2)n2ccncc12`, the growth in assay [1] was 97.4%; in assay [2], 101%; in assay [3], 106%; in assay [4], 106%; in assay [5] it was 94.9%; in [6], 74%. Besides, the growth was 99.3% in assay [7]; 106% in [8]; 115% in assay [9]; 102% in assay [10]; 87.5% in assay [11]; 112% in assay [12]. Moreover, the growth is 91.4% in assay [13]; 106% in assay [14]; 109% in assay [15]; 102% in assay [16]; 99.3% in assay [17]; 102% in assay [18]. Also, in [19], the growth is 102%.
`C/C=C/CSC(C)(C)C(=O)NC`: the growth in assay [1] was 102%; in assay [2] it was 100%; in assay [3] it was 89.7%; in [4] it was 104%; in assay [5], 104%; in assay [6], 86%. In addition, the growth in assay [7] is 88.7%; in [8], 108%; in assay [9] it was 119%; in assay [10], 103%; in [11], 110%; in assay [12], 111%. The growth in assay [13] is 120%; in assay [14], 110%; in [15], 103%; in assay [16], 106%; in assay [17], 100%; in [18], 92.2%. Further, the growth in assay [19] was 104%.
On to `NC(=O)c1cccc(-n2ccc3cc(NC(=O)Nc4ccc(Cl)c(C(F)(F)F)c4)ccc32)n1`, for which the growth in assay [1] was 82.2%; in assay [2], 66.2%; in [3], 86.5%; in assay [4] it was 68%; in assay [5], 97.6%; in assay [6], 64.7%. For the same compound, the growth in [7] was 68.2%; in assay [8], 49.1%; in [9] it was 85.6%; in assay [10], 95%; in assay [11], 59.3%; in assay [12], 87.8%. Besides, the growth in assay [13] was 75.8%; in [14] it was 2.44% (active); in assay [15], 76.6%; in assay [16], 58.2%; in assay [17], 44.2%; in assay [18] it was 93.3%. For the same compound, the growth in assay [19] was 78.8%.
With `Cc1ccc(N=Nc2ccccc2)cc1`, the growth in assay [1] is 95.1%; in assay [2], 108%; in assay [3], 90.5%; in [4], 105%; in assay [5] it was 90.9%; in assay [6], 84.2%. For the same compound, the growth in assay [7] is 87.8%; in assay [8], 89.6%; in assay [9], 106%; in assay [10], 111%; in assay [11] it was 112%; in assay [12] it was 98.4%. In addition, the growth in assay [13] is 109%; in assay [14] it was 106%; in assay [15], 99.8%; in assay [16], 90.3%; in assay [17], 100%; in assay [18], 88%. For the same compound, the growth in assay [19] was 90.9%.
As to `Cc1cc(SC#N)cc(C(C)(C)C)c1O`, the growth was 93.1% in assay [1]; 102% in assay [2]; 100% in assay [3]; 104% in [4]; 81.7% in [5]; 68.1% in [6]. For the same compound, the growth was 81.9% in [7]; 101% in assay [8]; 101% in assay [9]; 110% in assay [10]; 91.3% in [11]; 85.8% in assay [12]. The growth in assay [13] was 113%; in [14], 118%; in assay [15], 103%; in assay [16], 102%; in assay [17], 95.6%; in assay [18] it was 94.1%. For the same compound, in assay [19], the growth is 90.3%.
Take `Cc1nn(-c2ccc(-c3ccc(OC(F)(F)F)cc3)cc2)c2nc(Cc3ccccc3)nc(N)c12`: the growth in [1] was 64.9%; in assay [2], 42.5%; in assay [3], 45.9%; in assay [4], 3.39% (active); in assay [5], 59%; in assay [6], 73.7%. The growth in assay [7] is 16.7%; in [8], 5.79% (active); in [9] it was 65.2%; in assay [10], 75.5%; in [11] it was 63.7%; in [12], 83.8%. Besides, the growth in assay [13] was 48.3%; in assay [14] it was 77.9%; in assay [15], 54.3%; in assay [16] it was 47.7%; in assay [17] it was 80.3%; in assay [18], 78.8%. Besides, the growth in [19] is 69%.
With `C=CCN(CC=C)C(=O)[C@H](CC)[C@@H]1CC[C@@H](C)[C@@H]([C@H](C)[C@@H](O)[C@@H](C)C(=O)[C@H](CC)C2O[C@]3(C=C[C@@H](O)[C@]4(CC[C@@](C)([C@H]5CC[C@](O)(CC)[C@H](C)O5)O4)O3)[C@H](C)C[C@@H]2C)O1` (stereo not given in full), the growth in [1] is 6.23% (active); in assay [2], -0.687% (active); in assay [3], 12%; in [4], 3.23% (active); in [5], -23.9% (active); in assay [6] it was -2.7% (active). For the same compound, the growth is 11.5% in [7]; 20% in assay [8]; -62.4% (active) in assay [9]; 53.7% in assay [10]; 14.3% in assay [11]; -22.4% (active) in assay [12]. Moreover, the growth was -36.3% (active) in [13]; -1.56% (active) in assay [14]; 41.7% in assay [15]; -16% (active) in assay [16]; 29.1% in assay [17]; 7.88% (active) in [18]. Further, the growth in assay [19] is 17.9%.
Consider `CC(C)(C)OC(=O)N1CCc2c(sc3ncnc(N/N=C/c4cccc5ccccc45)c23)C1`, for which the growth was 12.9% in [1]; 31% in [2]; 27.8% in assay [3]; 4.98% (active) in assay [4]; 25.6% in assay [5]; 16% in [6]. Besides, the growth in [7] is 23.8%; in assay [8], 16.9%; in assay [9] it was 13.8%; in assay [10], 49.7%; in assay [11], 7.07% (active); in [12], 49.9%. In addition, the growth in [13] was 45.6%; in [14] it was 2.63% (active); in [15] it was 46.7%; in [16], 1.31% (active); in assay [17], -11.3% (active); in assay [18], 40.6%. Moreover, the growth in assay [19] is 20.3%.
On to `COc1cc(C(=O)n2nc(-c3cc(OC)c(OC)c(OC)c3)nc2N)cc(OC)c1OC`, for which the growth in assay [1] is 92.9%; in assay [2] it was 98.7%; in assay [3], 85.8%; in assay [4], 103%; in assay [5], 82%; in [6], 82.1%. Besides, the growth in assay [7] was 98.5%; in [8] it was 96.6%; in assay [9] it was 99.4%; in assay [10] it was 101%; in assay [11], 77.8%; in assay [12] it was 103%. The growth in [13] was 108%; in [14], 114%; in [15] it was 93.4%; in [16] it was 92.7%; in assay [17], 96.6%; in [18], 101%. For the same compound, the growth in [19] is 89.9%.
Consider `O=C(O)COc1c(Cl)cc([N+](=O)[O-])cc1Cl`, for which the growth was 99% in assay [1]; 96.4% in assay [2]; 88.8% in [3]; 109% in assay [4]; 78.5% in assay [5]; 76.8% in [6]. In addition, the growth in [7] is 81.7%; in assay [8], 88.6%; in assay [9] it was 102%; in assay [10], 111%; in [11] it was 92.2%; in assay [12] it was 97.1%. Moreover, the growth in assay [13] is 117%; in assay [14] it was 102%; in [15], 96.5%; in [16], 100%; in assay [17] it was 99.5%; in [18] it was 79.7%. Also, the growth in assay [19] was 88.7%.
`COc1cc(C)ccc1Oc1nc(Nc2ccc(N3CCOCC3)cc2)ncc1NC(=O)Nc1cc(C(F)(F)F)cc(C(F)(F)F)c1`: the growth is 72% in assay [1]; 84.3% in assay [2]; 58.5% in [3]; 24.7% in assay [4]; 66.8% in assay [5]; 73.2% in [6]. Further, the growth in [7] was 14.5%; in [8], 55%; in [9], 109%; in assay [10], 23.3%; in [11], 40.3%; in assay [12], 108%. In addition, the growth in [13] was 51.5%; in assay [14], -27.6% (active); in assay [15], 49.7%; in assay [16], 60.2%; in assay [17] it was 65.6%; in assay [18], 84.3%. Also, the growth in assay [19] was 73%.
For `CCCc1cn(CC(=O)Nc2nc3ccccc3s2)nn1`, the growth in assay [1] was 110%; in assay [2], 106%; in assay [3], 102%; in assay [4], 103%; in [5], 109%; in assay [6], 93.8%. Besides, the growth in [7] was 98.4%; in assay [8] it was 108%; in [9], 109%; in [10], 117%; in assay [11], 106%; in [12], 101%. Further, the growth was 98.9% in [13]; 114% in assay [14]; 98.8% in assay [15]; 104% in [16]; 99.5% in [17]; 106% in [18]. Moreover, in [19], the growth was 102%.
With `CC(C)N(CCOc1cccc(-c2nc3sccn3c2-c2ccnc(S(C)(=O)=O)n2)c1)C(C)C`, the growth in [1] was 96.1%; in [2], 67.5%; in assay [3] it was 103%; in assay [4], 94.7%; in [5], 43.5%; in [6], 82%. The growth is 104% in assay [7]; 97.3% in [8]; 97.6% in [9]; 89.8% in [10]; 69.1% in [11]; 91.3% in assay [12]. Further, the growth was 57.8% in assay [13]; 65.3% in [14]; 92.5% in assay [15]; 103% in assay [16]; 91.9% in [17]; 104% in assay [18]. Further, the growth in assay [19] is 111%.
Consider `CC(=O)C1CCC2C3CC=C4CC(SC(=N)N)CCC4(C)C3CCC12C` (stereo not given), for which the growth in assay [1] was 61.8%; in assay [2] it was 56.6%; in assay [3], 82.5%; in assay [4], 16.7%; in assay [5], 30.2%; in [6], 61.5%. For the same compound, the growth in assay [7] was 47.5%; in assay [8], 48%; in assay [9], -100% (active); in assay [10], 75.5%; in assay [11], -5.34% (active); in assay [12], -6.9% (active). The growth was 46.6% in [13]; 25.6% in [14]; 72% in [15]; 51.1% in [16]; 65.5% in assay [17]; 13.6% in assay [18]. For the same compound, the growth in assay [19] is 18.3%.
